Test results taken from PubChem BioAssay (Tox21).
Results filed as inconclusive are left out. The source made the active and inactive calls. Calls follow the shape of the dose curve; as a rule, active = well fitted inhibition curve with a large enough effect in the repeat runs; inconclusive = weak or mixed curves; inactive = no such curve, though single readings can be large or run the other way.

molecular target: Cytochrome P450 2C9 (Homo sapiens) (UniProt P11712); assay: Cytochrome P450 Family 2 Subfamily C Member 9 (CYP2C9) small molecule antagonists: luciferase reporter qHTS assay (AID 1671198); settings: P450-Glo CYP2C9 enzyme assay, luciferin luminescence; series mostly up to 53 µM
In short: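 Enzyme-substrate mix preincubated with compound 10 min at room temperature; reaction started with NADPH regeneration solution, 1 h 37C. Luminescent luciferin product read after 20 min detection reagent.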
Also: nearly all actives have a fitted effect of over 50% in size.
Potency is read from the fitted curve at half-maximal effect.

Chain of Cytochrome P450 2C9 (Homo sapiens) (P11712 whole entry, looked up): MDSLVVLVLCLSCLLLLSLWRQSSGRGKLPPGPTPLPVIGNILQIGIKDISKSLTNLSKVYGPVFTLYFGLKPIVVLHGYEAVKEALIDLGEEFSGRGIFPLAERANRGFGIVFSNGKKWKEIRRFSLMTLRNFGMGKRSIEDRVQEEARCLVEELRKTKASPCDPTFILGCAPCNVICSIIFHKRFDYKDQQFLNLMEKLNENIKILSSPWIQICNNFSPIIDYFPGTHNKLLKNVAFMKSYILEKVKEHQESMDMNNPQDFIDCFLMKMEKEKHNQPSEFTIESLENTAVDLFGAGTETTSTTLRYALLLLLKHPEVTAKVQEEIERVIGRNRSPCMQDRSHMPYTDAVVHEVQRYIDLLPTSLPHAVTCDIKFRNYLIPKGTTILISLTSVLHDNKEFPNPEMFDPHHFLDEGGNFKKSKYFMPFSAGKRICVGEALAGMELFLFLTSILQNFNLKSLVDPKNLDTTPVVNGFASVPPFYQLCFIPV

Compound | Potency
Clc1ccc2nsnc2c1NC1=NCCN1 | inactive
CCCCc1oc2ccc(NS(C)(=O)=O)cc2c1C(=O)c1ccc(OCCCN(CCCC)CCCC)cc1 | 34.7 µM (active)
CCCCCCCC[N+](CCCCCCCC)(CCCCCCCC)CCCCCCCC | 35.5 µM (active)
CCOC(=O)c1nc(C(Cl)(Cl)Cl)n(-c2ccc(Cl)cc2Cl)n1 | 3.17 µM (active)
CCCCCCCCS(=O)C(C)Cc1ccc2c(c1)OCO2 (stereo not given) | 1.62 µM (active)
CCCCCCCCCCCCCCCS(=O)(=O)Oc1ccccc1 | 1.23 µM (active)
O=S1(=O)CC(Cl)(Cl)C(Cl)(Cl)C1 | 22.4 µM (active)
Cc1[nH]nc2c1N=C(c1ccccc1Cl)c1cc([N+](=O)[O-])ccc1N2 | 15.9 µM (active)
CCN(C(=O)c1cc(C)cc(OC[C@H](C)Nc2ccncc2)c1)C(C)C | 7.02 µM (active)
Cc1cccc2c1cc1ccc3cccc4ccc2c1c34 | inactive
NNC(=O)c1cccc(C(=O)NN)c1 | 35.6 µM (active)
[O-][n+]1ccccc1SSc1cccc[n+]1[O-] | 1.51 µM (active)
Oc1ccc(N=Nc2ccccc2)cc1 | 36.1 µM (active)
O=C1c2ccccc2Cc2ccccc21 | 16 µM (active)
CC(C)(C)C1CCC(CC2=C(O)c3ccccc3C(=O)C2=O)CC1 (stereo not given) | 1.95 µM (active)
Cc1cc(N)c(S(=O)(=O)O)cc1Cl | 28.6 µM (active)
O=C1C=CC(=O)N1c1ccc(Cc2ccc(N3C(=O)C=CC3=O)cc2)cc1 | 5.64 µM (active)
O=[N+]([O-])c1ccccc1Nc1ccccc1 | 39.7 µM (active)

Compound | Potency
O=C(OCC(COC(=O)c1ccccc1)(COC(=O)c1ccccc1)COC(=O)c1ccccc1)c1ccccc1 | 5.63 µM (active)
Cc1ccc2oc(CN(Cc3ccccc3)C(=O)Nc3c(F)cc(F)cc3F)c(-c3ccc(Cl)cc3)c2c1 | 4.34 µM (active)
CN1CCC(Nc2ncc3ncnc(Nc4ccc(F)c(Cl)c4)c3n2)CC1 | inactive
CCCCCCCCCOC(=O)c1ccc(O)cc1 | 6.24 µM (active)
Nc1ccc(N)c2ccccc12 | 3.99 µM (active)
O=Cc1cc(O)ccc1Br | 45.4 µM (active)
CCCCCCCC[P+](CCCCCCCC)(CCCCCCCC)CCCCCCCC | 22.3 µM (active)
CN(C)C(=O)C1(N2CCCCC2)CCN(CC[C@@]2(c3ccc(Cl)c(Cl)c3)CN(C(=O)c3ccccc3)CCO2)CC1 | 37.3 µM (active)
Cc1cc(CCN2CCN(c3nsc4ccccc34)CC2)cc2c1NC(=O)CC2(C)C | 39.9 µM (active)
Cc1cccc(S(=O)(=O)O)c1C | inactive
c1cc(C(c2ccc(OCC3CO3)cc2)c2ccc(OCC3CO3)cc2)ccc1OCC1CO1 (stereo not given) | 20 µM (active)
NNc1nc(-c2ccc([N+](=O)[O-])cc2)cs1 | 5.64 µM (active)
CCOc1ccc2nc3cc(N)ccc3c(N)c2c1 | inactive
[Cl][Bi]([Cl])([c]1ccccc1)([c]1ccccc1)[c]1ccccc1 | 1.12 µM (active)
O=C(Nc1ccc(Oc2ccc(Cl)cc2)c(Cl)c1)c1cc(I)cc(I)c1O | 38.9 µM (active)
COC(=O)c1cc(Cl)ccc1OC | inactive
CCCCCCCCn1sc(Cl)c(Cl)c1=O | 3.17 µM (active)

molecular target: Cytochrome P450 1A2 (Homo sapiens) (UniProt P05177); assay: Cytochrome P450 Family 1 Subfamily A Member 2 (CYP1A2) small molecule antagonists: luciferase reporter qHTS assay (AID 1671199); settings: P450-Glo CYP1A2 enzyme, luciferin luminescence, 1 h; series mostly up to 53 µM
In short: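 Compounds were incubated with CYP1A2 and a luminogenic proluciferin substrate for 10 min at room temperature before the reaction was started with NADPH regeneration solution. After 1 h, detection reagent was added and light output, proportional to CYP activity, was recorded.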

Chain of Cytochrome P450 1A2 (Homo sapiens) (P05177 whole entry, looked up): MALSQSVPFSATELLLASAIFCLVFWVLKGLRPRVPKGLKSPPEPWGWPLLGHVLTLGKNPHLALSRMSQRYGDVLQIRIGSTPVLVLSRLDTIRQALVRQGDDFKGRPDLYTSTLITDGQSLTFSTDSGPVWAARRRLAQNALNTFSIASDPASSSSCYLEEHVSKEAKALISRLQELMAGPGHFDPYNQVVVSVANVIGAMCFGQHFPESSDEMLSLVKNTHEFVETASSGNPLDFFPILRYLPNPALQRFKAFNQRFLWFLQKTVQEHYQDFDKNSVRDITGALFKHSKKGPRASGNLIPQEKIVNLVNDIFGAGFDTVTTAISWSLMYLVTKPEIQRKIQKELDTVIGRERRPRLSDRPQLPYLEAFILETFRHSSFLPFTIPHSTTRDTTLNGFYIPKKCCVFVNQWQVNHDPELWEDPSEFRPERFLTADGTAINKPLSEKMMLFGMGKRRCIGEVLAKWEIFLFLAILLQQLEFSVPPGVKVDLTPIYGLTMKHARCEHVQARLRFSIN

Compound | Potency
Clc1ccc2nsnc2c1NC1=NCCN1 | inactive
CCCCc1oc2ccc(NS(C)(=O)=O)cc2c1C(=O)c1ccc(OCCCN(CCCC)CCCC)cc1 | inactive
CCCCCCCC[N+](CCCCCCCC)(CCCCCCCC)CCCCCCCC | 70.9 µM (active)
CCOC(=O)c1nc(C(Cl)(Cl)Cl)n(-c2ccc(Cl)cc2Cl)n1 | inactive
CCCCCCCCS(=O)C(C)Cc1ccc2c(c1)OCO2 (stereo not given) | 28.8 µM (active)
CCCCCCCCCCCCCCCS(=O)(=O)Oc1ccccc1 | inactive
O=S1(=O)CC(Cl)(Cl)C(Cl)(Cl)C1 | 22.4 µM (active)
Cc1[nH]nc2c1N=C(c1ccccc1Cl)c1cc([N+](=O)[O-])ccc1N2 | 63.3 µM (active)
CCN(C(=O)c1cc(C)cc(OC[C@H](C)Nc2ccncc2)c1)C(C)C | inactive
Cc1cccc2c1cc1ccc3cccc4ccc2c1c34 | 0.205 µM (active)
NNC(=O)c1cccc(C(=O)NN)c1 | 10 µM (active)
[O-][n+]1ccccc1SSc1cccc[n+]1[O-] | 2.81 µM (active)
Oc1ccc(N=Nc2ccccc2)cc1 | 16.1 µM (active)
O=C1c2ccccc2Cc2ccccc21 | 0.452 µM (active)
CC(C)(C)C1CCC(CC2=C(O)c3ccccc3C(=O)C2=O)CC1 (stereo not given) | inactive
Cc1cc(N)c(S(=O)(=O)O)cc1Cl | inactive
O=C1C=CC(=O)N1c1ccc(Cc2ccc(N3C(=O)C=CC3=O)cc2)cc1 | 20 µM (active)
O=[N+]([O-])c1ccccc1Nc1ccccc1 | 5 µM (active)

Compound | Potency
O=C(OCC(COC(=O)c1ccccc1)(COC(=O)c1ccccc1)COC(=O)c1ccccc1)c1ccccc1 | inactive
Cc1ccc2oc(CN(Cc3ccccc3)C(=O)Nc3c(F)cc(F)cc3F)c(-c3ccc(Cl)cc3)c2c1 | 54.6 µM (active)
CN1CCC(Nc2ncc3ncnc(Nc4ccc(F)c(Cl)c4)c3n2)CC1 | inactive
CCCCCCCCCOC(=O)c1ccc(O)cc1 | 27.9 µM (active)
Nc1ccc(N)c2ccccc12 | 2.52 µM (active)
O=Cc1cc(O)ccc1Br | 36.1 µM (active)
CCCCCCCC[P+](CCCCCCCC)(CCCCCCCC)CCCCCCCC | 39.7 µM (active)
CN(C)C(=O)C1(N2CCCCC2)CCN(CC[C@@]2(c3ccc(Cl)c(Cl)c3)CN(C(=O)c3ccccc3)CCO2)CC1 | inactive
Cc1cc(CCN2CCN(c3nsc4ccccc34)CC2)cc2c1NC(=O)CC2(C)C | 35.6 µM (active)
Cc1cccc(S(=O)(=O)O)c1C | inactive
c1cc(C(c2ccc(OCC3CO3)cc2)c2ccc(OCC3CO3)cc2)ccc1OCC1CO1 (stereo not given) | inactive
NNc1nc(-c2ccc([N+](=O)[O-])cc2)cs1 | 3.99 µM (active)
CCOc1ccc2nc3cc(N)ccc3c(N)c2c1 | 0.871 µM (active)
[Cl][Bi]([Cl])([c]1ccccc1)([c]1ccccc1)[c]1ccccc1 | 19.9 µM (active)
O=C(Nc1ccc(Oc2ccc(Cl)cc2)c(Cl)c1)c1cc(I)cc(I)c1O | inactive
COC(=O)c1cc(Cl)ccc1OC | 2.88 µM (active)
CCCCCCCCn1sc(Cl)c(Cl)c1=O | 11.2 µM (active)
